Results published in PubChem BioAssay AID1985 (Southern Research Specialized Biocontainment Screening …, 2009).
The whole screen tested about 2,300 compounds, of which about 1,000 (43%) were called active. So high a share suggests a set chosen from earlier hits. The list shows a part of the results. Measured potencies and affinities stand elsewhere. A number with no mark means an inactive call. The rule behind the calls is not given here.

Assay: PhoP regulon inhibitor project modified counter assay, GFP fluorescence readout, dose response (AID 1985)
Settings: S. Typhi, 4 h; series mostly up to 150 µM; inhibition: at the top concentration

Row | SMILES | inhibition [%]
1 | O=C(CN1C2=NCCN2c2ccccc21)c1ccc2c(c1)OCO2 | 9.44
2 | CN(C)C(/C=C/Nc1ccc(F)cc1F)=C(C#N)C#N | -10.3
3 | CCOc1ccc(NC(=O)CN(C)C(=O)c2ccccc2CCc2ccccc2)cc1OCC | -32.9
4 | CC(C)CC(=O)Nc1ccc(-c2cn3cccnc3n2)cc1 | 14.1
5 | CCOc1ccc(-c2nc(N)ncc2-c2ccccc2)c(O)c1 | 18.8
6 | CCOc1ccc(NC(N)=O)cc1 | 15.4
7 | Cc1ccc(Cn2c(=N)c(C(=O)NCc3ccco3)cc3c(=O)n4ccccc4nc32)cc1 | 16.6
8 | CCn1cnc2cc(NCc3ccc(Br)cc3)ccc21 | 15.8
9 | NC(=O)CN1N=C(c2cc(Cl)sc2Cl)CSC1=O | 4.36
10 | CN1C(=O)c2ccc(NC(=O)C3CCCCC3)cc2C1=O | -8.71
11 | COc1ccc(C(=O)Nc2cc3c(cc2OC)CCCC3)cc1Br | -5.35
12 | CCCCN(CCCC)CCNC(=O)CSCc1ccc(C)cc1 | -17.4
13 | COCc1[nH]nc2c1C(c1ccc(OC)cc1)C(C#N)=C(N)O2 (configuration not stated) | -3.75
14 | CCCCn1cnc2cc(NCc3cccc(OC)c3O)ccc21 | 28.6
15 | COc1ccccc1NC(=O)Cn1cnc2c(nnn2-c2ccc(C)cc2)c1=O | -10.9
16 | COc1cccc(/C=N/NC(=O)CO/N=C(\C)c2cccs2)c1OC | 34.1
17 | COc1cccc(/C=N/NC(=O)CNC(=O)CCc2ccccc2)c1O | 24.4
18 | Cc1ccc(C)c2[nH]c(=O)c(CN(Cc3cccnc3)C(=S)NCc3ccco3)cc12 | -16.5
19 | C=CCn1c(NC(C)c2cc(Cl)ccc2O)nc2ccccc21 (configuration not stated) | -14.7
20 | COc1ccc(C2=NN3C(=O)c4c(ccc(OC)c4OC)C3C2)cc1 (configuration not stated) | 9.8
21 | O=C(NCc1cccnc1)C1c2ccccc2C(=O)N1Cc1ccccc1 (configuration not stated) | -16.2
22 | O=C(NCc1cccnc1)c1ccc(Cl)cc1[N+](=O)[O-] | -10.5
23 | Clc1ccc(Cn2cc(Br)cn2)cc1Cl | 3.19

Row | SMILES | inhibition [%]
24 | COC(=O)Cn1c(=O)c(C)nc2ccccc21 | -9.43
25 | C=C(C)Cn1c(-c2ccc(OC)cc2)nc2ccccc21 | 3.51
26 | COc1ccc(N2CCN(C(=O)c3cc4c(s3)-c3ccccc3S(=O)(=O)C4)CC2)cc1 | -14.6
27 | CCCC(=O)Nc1c2c(nn1-c1ccc(C)cc1C)CSC2 | 1.8
28 | CN(C)C(=O)COC(=O)/C=C/c1ccccc1[N+](=O)[O-] | -11.5
29 | Oc1ccc(C2NCc3ccccc3-n3cccc32)cc1Cl (configuration not stated) | -0.67
30 | COC(=O)C(NC(C)=O)(Nc1nc2c(s1)CCCC2)C(F)(F)F (configuration not stated) | -28.5
31 | CCN1CCN(CCCNC(=O)c2ccc(/C=C3/Sc4ccccc4N(Cc4ccccc4F)C3=O)cc2)CC1 | 33.6
32 | CCN1CCN(CCNC(=O)c2ccc(/C=C3/Sc4ccccc4N(Cc4cccc(C)c4)C3=O)cc2)CC1 | 12.9
33 | S=C1NCN(C2CCCCC2)CN1c1ccccc1 | 36.9
34 | CC(=O)C1C(c2ccc(OC(F)F)cc2)NC(=O)NC1(O)C(F)(F)F (configuration not stated) | 3.26
35 | COc1ccc(C2C3=C(CC(C)(C)CC3=O)Nc3cc4c(cc32)OCO4)cc1 (configuration not stated) | 1.35
36 | CCc1nc(C)ccc1OCC(=O)N(CC)CC | 11.3
37 | CCc1nc(C)ccc1OCC(=O)NCCCN(C)C | 2.34
38 | Cc1cc(C)n(/N=C/c2cc(Cl)cc(Cl)c2O)c(=O)c1 | 23.2
39 | CC1CCN(C(=O)C2CCCN(S(C)(=O)=O)C2)CC1 (configuration not stated) | -2.3
40 | NC(=O)c1ccc[n+](CC(=O)c2cccc([N+](=O)[O-])c2)c1 | -10.5
41 | Cc1ccc(C(=O)Nc2ccc3c(c2)ncn3C)cc1 | 36.9
42 | COc1ccc(/C=N/NC(=O)c2cccnc2)c(C(=O)O)c1OC | -1.18
43 | COc1cccc(/C=N/NC(=O)CNC(=O)COc2cccc(C)c2)c1O | 14.2
44 | CCCC1=C(C(=O)OCC)C(c2ccc(O)cc2)n2ncnc2N1 (configuration not stated) | 3.12
45 | O=C(CCc1nc2ccccc2s1)NC1CCOC1=O (configuration not stated) | 11.8
46 | COc1ccc(CCNC(=O)CSc2ccc(-c3ccncc3)nn2)cc1 | -11.4

Row | SMILES | inhibition [%]
47 | COC(=O)c1ccc(NC(=O)CO/N=C2\CCCc3nonc32)cc1 | 0.85
48 | Cc1ccc2cc(-c3noc(C4CCCO4)n3)c(=O)[nH]c2c1 (configuration not stated) | -6.59
49 | CC(C)c1ccc2oc(=O)cc(CN3CCN(c4ccc(F)cc4)CC3)c2c1 | -5.48
50 | Cc1ccc(NC(=O)Cc2ccc(F)cc2)cc1 | -1.3
51 | Cc1ccc(NC(=O)COc2ccccc2CNC(C)(C)CC(C)(C)C)cc1 | 17.6
52 | c1ccc2c(c1)C(=NC1CCCCC1)NC2=NC1CCCCC1 | 19.5
53 | Cc1cc(N2CCCCC2)c(F)cc1[N+](=O)[O-] | -27.7
54 | Cc1nn(-c2cc(N3CCNCC3)ccc2[N+](=O)[O-])c(=O)c2ccccc12 | 5.09
55 | CCN(CC(=O)Nc1ccc(C(=O)OC)cc1)C1CCCCC1 | 15.1
56 | Cc1ccc(N2C(=O)[C@@H]3[C@H](C2=O)[C@H]2C=CC=NN2[C@@H]3C(=O)Nc2ccc(Cl)cc2)cc1 | -11.7
57 | COC(=O)c1cccc(C(=O)N2CCCC(CCC(=O)N(C)CCc3ccccn3)C2)c1 (configuration not stated) | -17.6
58 | C[C@@H](CO)NC(=O)c1ccc2c3n(nc2c1)-c1ccc(Cl)cc1CO3 | 17.5
59 | Clc1ccc2c(NCc3ccccn3)ccnc2c1 | 12.8
60 | CCCCCc1nc2c(c3c1CCCC3)CCCC2 | 18.7
61 | N=C1c2ccccc2CN1c1ncccn1 | -13.2
62 | CCCN1CCC(NCc2cn(C)nc2-c2ccc(Oc3ccccc3)cc2)CC1 | 20.2
63 | CN(C)CCCNC(=O)c1ccc(-c2nc(-c3ccc(Cl)cc3)cs2)cc1 | 28
64 | CN(C)CCNC(=O)/C(=C/c1ccc(-c2ccc(Cl)cc2)o1)NC(=O)c1ccccc1 | 25.4
65 | O=C(N/N=C/c1ccc(-c2ccc(Br)cc2)o1)c1ccc2c(c1)OCO2 | 28.8
66 | CCOC(=O)COn1c(=O)c(-c2cccs2)[n+]([O-])c2ccccc21 | 21.9
67 | O=C(O)C1CCCCC1C(=O)NCCc1ccncc1 (configuration not stated) | -26.7
68 | C#CCOCCOCCOCCNc1nc(N2CCN(C(=O)CCCCCCCCCCNC(=O)[C@@H](CCSC)n3cc(CCO)nn3)CC2)nc(N2CCN(C(=O)CCCCCCCCCCNC(=O)[C@H]([C@@H](C)CC)n3cc(CCCCN=C(N)N)nn3)CC2)n1 | -37.3
69 | Cn1c(=O)c2c(nc(Br)n2CCSc2nc3ccccc3o2)n(C)c1=O | -14.5

Row | SMILES | inhibition [%]
70 | CC(=O)c1cccc(CN2CCN(C3CCCC3)C(CCO)C2)c1 (configuration not stated) | -5.89
71 | Cc1ccc(S(=O)(=O)NC(C)(C)CSc2nnc(N)s2)cc1 | -30.3
72 | CCc1ccccc1NC(=S)N(Cc1cccc(C)c1)c1cccnc1 | -7.68
73 | CN1CCN(C(=O)c2cc(-c3cccc(Cl)c3)on2)CC1 | 5.44
74 | CC1(C)CC(N2CCN(C(c3ccccc3)c3ccccc3)CC2)=CC(=[N+]2CCCCC2)C1 | 17.4
75 | CCn1c(-c2cccc(Br)c2)n[nH]c1=S | 11.6
76 | CC(=O)c1sc2nc(=O)c(C)nn2c1C | -12.1
77 | Cc1ccc(C(=O)N2C(=S)C(c3ccc(F)cc3)=NC23CCN(C)CC3)cc1 | 10.3
78 | COc1ccc(N=Cc2c(O)n(CC3CCCO3)c(=O)[nH]c2=O)cc1 (configuration not stated) | -0.83
79 | CC(=O)c1c(C)nc(-c2cccc([N+](=O)[O-])c2)n1O | -7.51
80 | COc1cc(C)nc(N2CCCC(C(=O)NCC(C)C)C2)n1 (configuration not stated) | 6.1
81 | O=C(O)c1csc(-c2ccc(Cl)cc2)n1 | 36.8
82 | O=C(C[n+]1cc(-c2ccc(Cl)cc2)n2c1CCC2)N1c2ccccc2Sc2ccccc21 | 33.5
83 | Cc1ccc(-c2csc(NC(=O)C[n+]3cc(-c4ccccc4)n4c3CCC4)n2)cc1 | -33.3
84 | CCOC(=O)C1CCCN(C/C(O)=C(\C#N)c2nc(-c3ccccc3)cs2)C1 (configuration not stated) | -20.3
85 | CC(=O)N(CCC1(c2ccc(C)cc2)CCOC(C(C)C)C1)Cc1ccco1 (configuration not stated) | 18.1
86 | Cc1cccc(/C(N)=N/OC(=O)N2CCOCC2)c1 | 25.3
87 | CCOC(=O)C1CCN(Cc2nc(-c3ccc(OC)c(OC)c3)no2)CC1 | -15.2
88 | CC(=O)c1ccc(NC(=O)CN2CCCCCC2)cc1 | 15.7
89 | O=C(Cn1[nH]c(=O)c2ccccc2c1=O)Nc1ccc(-c2nnc3n2CCCCC3)cc1 | 10.1
90 | COC(=O)c1ccc(CSc2ccc3nnc(-c4ccc(OC)c(OC)c4)n3n2)o1 | -11.5
91 | COc1ccc(S(=O)(=O)NCCSCc2ccco2)cc1Cl | 12.5
92 | CCN1CCCC1Cn1cnc2c([nH]c3ccc(Cl)cc32)c1=O (configuration not stated) | 26.1

Row | SMILES | inhibition [%]
93 | Clc1ccc(CONc2ncnc3nonc23)c(Cl)c1 | 12.7
94 | CCCCCCCCn1ccc(=N)cc1 | 15.6
95 | O=c1c2ccccc2nc(-c2ccoc2)n1CCc1ccccc1 | 18.5
96 | O=C(On1c(-c2ccccc2)nc2ccccc2c1=O)c1ccco1 | 25.2
97 | CCC(O)CNc1nc(SC)nc2sc3c(c12)CCN(C)C3 (configuration not stated) | 6.31
98 | CN1C(=O)C2(Nc3ccccc3-c3nc4ccccc4n32)c2ccccc21 (configuration not stated) | 3.48
99 | O=C(N/N=C\c1cccc([N+](=O)[O-])c1O)C1COc2ccccc2O1 (configuration not stated) | -26.6
100 | CCCCCN1C(=O)/C(=C/c2c(N3CCc4ccccc4C3)nc3ccccn3c2=O)SC1=S | -12.8
101 | CCN(CC)Cc1c(C(=O)N/N=C/c2cccs2)nnn1-c1nonc1N | 28.9
102 | C/C(=N\NC(=O)c1c(Br)c(C)nn1C)c1ccc(NC(=O)c2ccoc2C)cc1 | 5.71
103 | Clc1ccc(N/N=C/c2cccs2)nn1 | 7.58
104 | COc1cccc2cc(C(=O)Nc3ccccc3C)/c(=N/O)oc12 | -16.5
105 | Cn1cc(C(=O)N/N=C/C(Br)=C/c2ccccc2)ccc1=O | 4.35
106 | Cc1ccnc(NC(=O)CCC(=O)N(CC(=O)NC2CCCCC2)C2CCCC2)c1 | -5.33
107 | COC(=O)C1C(=O)C2=C(CC1C)Nc1ccccc1NC2c1ccc(C)s1 (configuration not stated) | -5.97
108 | CC(C(=O)NC1CCCCC1)N1CCN(C)CC1 (configuration not stated) | -31.5
109 | CN(C)c1nnnn1-c1ccc(Oc2ccccc2)cc1 | 24.8
110 | COC(=O)c1sccc1NC(=S)NCc1ccc(Cl)cc1 | -3.82
111 | Cn1nnnc1SCC(=O)Nc1ccccc1-c1ccccc1 | 9.74
112 | CC1CCN(C(=O)CSc2nnc(Cc3cc(=O)[nH]c(=O)[nH]3)n2-c2ccc(Cl)cc2)CC1 | 17.4
